D3 ag = agonists of human D3 dopamine receptor; actives 0.58% (n = 410,000); D3R DiscoveRx beta-arrestin cells, luminescence, 90 min; max activation, %; P35462; in the data active = max activation above about 30%; also: 0% is about no effect
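Agonist mode: compounds and dopamine controls were applied to plated cells for 90 min at 37 degrees C after an overnight attachment at 1500 cells/well. Luminescent read-out followed 30 - 60 minutes at room temperature with DiscoveRx detection reagent.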
D1 potentiator = potentiators of human D1 dopamine receptor; actives 0.036% (n = 360,000); potentiation, % at 10 µM; HEK293 TREx D1 cells, calcium flux, dopamine EC20 potentiation; in the data active = potentiation above about 30%; also: 0% is about no effect
Target sequence (P21728 whole entry, looked up): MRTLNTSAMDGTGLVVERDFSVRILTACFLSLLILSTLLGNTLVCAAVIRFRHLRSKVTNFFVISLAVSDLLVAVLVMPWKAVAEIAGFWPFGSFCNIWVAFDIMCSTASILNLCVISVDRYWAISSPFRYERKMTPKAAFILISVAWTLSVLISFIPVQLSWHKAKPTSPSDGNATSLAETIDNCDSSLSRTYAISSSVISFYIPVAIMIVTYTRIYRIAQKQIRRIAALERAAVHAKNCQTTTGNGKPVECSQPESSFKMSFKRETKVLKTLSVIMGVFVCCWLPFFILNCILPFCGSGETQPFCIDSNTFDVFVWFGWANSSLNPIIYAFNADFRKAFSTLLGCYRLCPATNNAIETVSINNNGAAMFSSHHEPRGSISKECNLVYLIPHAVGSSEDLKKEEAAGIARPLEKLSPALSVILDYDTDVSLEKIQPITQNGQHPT
D1 agonist = agonists of human D1 dopamine receptor; HEK293 T-REx D1 cells, calcium flux, agonist mode; P21728; activation, % at 2 µM; AID 504660; actives 1% (n = 360,000); in the data active = activation above about 30%; also: 0% is about no effect
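Tetracycline-induced HEK293 TREx D1 cells, force-coupled to calcium signalling, were dye-loaded with a no-wash calcium kit. Compound was pin-added after a 10 s baseline. Fluorescence was read kinetically at 1 cycle/s for 180 s, with calcium rises flagged as agonism.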
D1 antag = blocks dopamine activation of the human D1 receptor; P21728; HEK293 TREx D1 cells, calcium flux, dopamine EC80; stronger effect = lower value; activity change, negative = inhibition, % at 10 µM; actives 3.2% (n = 360,000); AID 504652; in the data active = activity change below about -30%; also: % is scaled to controls: 0 for no effect and ±100 for the full control effect
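Cells carrying a force-coupled, tetracycline-inducible human D1 receptor report calcium flux. Each well gets a 10 s baseline, compound with 180 s monitoring, then an EC80 dopamine stimulus with a second 180 s kinetic read.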
D3 antag = D3 dopamine receptor (human) antagonism. max response, negative = inhibition, %. AID 652054. actives 2.5% (n = 360,000). D3R cells, DiscoveRx beta-arrestin luminescence, antagonist mode; stronger effect = lower value; in the data active = max response below about -50%; inconclusive = no clear call, values can overlap the other calls; also: % is scaled to controls: 0 for no effect and ±100 for the full control effect
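Cells plated overnight at 1500 cells/well, then exposed to library compounds with dopamine controls for 90 minutes at 37 degrees C. DiscoveRx reagent added for 30–60 minutes at room temperature; luminescence read, quantitative HTS format.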
Active calls of the source: *; ! = not confirmed by another sample. Hits are enriched below; roughly 6% of the tested compounds scored in any of these assays.

O=[N+]([O-])c1ccc(O)c(/C=N/n2cnc3ccccc32)c1 was read as D3 ag 0, D1 potentiator -3, D1 agonist 26, D1 antag -6 and D3 antag -15.
For Cc1nc2c(C(=O)NCCCN(CC(C)C)CC(C)C)cnn2c(C)c1Cc1c(F)cccc1Cl the results were D3 ag -15, D1 potentiator 6, D1 agonist -2 and D1 antag 1.
Screening CC(C)CC1Nc2ncnc(N3CCOCC3)c2N(Cc2ccccc2)C1=O (stereo not drawn) returned D3 ag 60*! and D3 antag 1.
Screening O=C(NN=C1CCCC1)NC1CCCCC1 returned D3 ag 0, D1 potentiator 1, D1 agonist 3, D1 antag 7 and D3 antag inconclusive.
For CC(C)(CNC(=S)NCCc1ccccc1)CNC(=S)NCCc1ccccc1 the results were D3 ag 0, D1 potentiator -7, D1 agonist 15, D1 antag -30* and D3 antag -23.
COc1ccc(/C=C/C(=O)NC(=S)N2CCN(c3ccccc3OC)CC2)cc1 was read as D3 ag -16, D1 potentiator 0, D1 agonist 2, D1 antag -8 and D3 antag -50*.
Screening O=c1cc(-c2c(F)c(F)c(F)c(F)c2F)oc2ccccc12 returned D3 ag -22, D1 potentiator -1, D1 agonist 10, D1 antag -1 and D3 antag -67*.
COC(=O)c1cccc(Nc2c(-c3ccc(O)c(OC)c3)nc3nc[nH]n23)c1 was read as D3 ag -12, D1 potentiator -2, D1 agonist 1 and D1 antag -10.
Screening Cc1cccc(C)c1OCc1cn(CC(=O)c2ccc(O)cc2)nn1 returned D3 ag -13 and D3 antag -61*.
`CCOc1ccc(N2C(=O)CC(NC3CCN(C(=O)c4cccs4)CC3)C2=O)cc1` (stereo not drawn) gave D3 ag 0, D1 potentiator -4, D1 agonist 79*, D1 antag 29 and D3 antag 18.
CCCn1c(CN(C)Cc2ccccc2)nc2c1c(=O)n(C)c(=O)n2C was read as D3 ag 6, D1 potentiator 0, D1 agonist 4, D1 antag -43* and D3 antag 5.
Screening O=C1N(Cc2cccnc2)C[C@@H]2C[C@@H](c3cccc(OC4CCCC4)c3)N3CCC[C@@]123 returned D3 ag 2, D1 potentiator 0, D1 agonist 1, D1 antag 2 and D3 antag -10.
`CCOc1ccc(CNc2ccc(N3CCCC3)cc2)cc1` gave D3 ag -6, D1 potentiator -4, D1 agonist 2, D1 antag -8 and D3 antag -12.
For CC(=O)N1CCN(c2ccc(NCc3ccc(C)cc3)cc2)CC1 the results were D3 ag 1, D1 potentiator -2, D1 agonist 6, D1 antag -7 and D3 antag 24.
For CC1=C(OC(=O)c2ccc(Br)cc2)C(C)(C)C(c2ccccc2)OC1=O (stereo not drawn) the results were D3 ag 1, D1 potentiator 0, D1 agonist 1, D1 antag 11 and D3 antag -19.
`CC(=O)OCC(C)n1[nH]c2ccccc2c1=O` (stereo not drawn) gave D3 ag 4 and D3 antag -1.
Screening COc1ccc(S(=O)(=O)N2CCC(N3CCN(c4ccccc4)CC3)CC2)cc1 returned D1 potentiator -4, D1 agonist -1 and D1 antag -12.
`CCOC(=O)c1cnc(NCc2ccc(Cl)cc2)c2ccccc12` gave D3 ag -18, D1 potentiator -2, D1 agonist 4 and D1 antag 12.
For CC#CC(=O)NC1CCCN(C2Cc3ccccc3C2)C1 (stereo not drawn) the results were D3 ag 2, D1 potentiator -1, D1 agonist 4, D1 antag -2 and D3 antag 1.
COc1ccc(CCNCC(O)COc2ccc(Cl)cc2)cc1OC (stereo not drawn) was read as D3 ag -10, D1 potentiator -7, D1 agonist 17, D1 antag 11 and D3 antag 0.
`Cc1nc2ccccc2n1C(c1cccnc1)c1nc2ccccc2[nH]1` (stereo not drawn) gave D3 ag -3 and D3 antag -6.
For CCOC(=O)Cc1csc(NC(=O)Nc2ccc(OC(F)(F)F)cc2)n1 the results were D3 ag 11, D1 potentiator -8, D1 agonist 20, D1 antag -36* and D3 antag 5.
`CCOc1ccc(S(=O)(=O)N2CCC(c3ccncc3)CC2)cc1` gave D3 ag -8, D1 potentiator -3, D1 agonist 10 and D1 antag -17.
`O=Cc1s/c(=N\S(=O)(=O)c2ccccc2)n(CCCCl)c1Cl` gave D3 ag -24, D1 potentiator -12, D1 agonist 0, D1 antag -29 and D3 antag -120*.
`Cc1ccc(NC(=O)/C=C/c2ccc(S(=O)(=O)N3CCOCC3)cc2)cc1S(=O)(=O)N(C)C` gave D3 ag 29 and D3 antag -111*.
For COc1ccc(-c2nc(NC(=O)c3c(C)noc3C)sc2C)cc1 the results were D3 ag 10, D1 potentiator -5, D1 agonist 0, D1 antag -3 and D3 antag 10.
`Cc1cc(C(=O)CSc2nc3ccc(Cl)cc3[nH]2)c(C)n1C` gave D3 ag 33*, D1 potentiator -6, D1 agonist 2, D1 antag -7 and D3 antag -6.
`Cc1ccc(OCCSc2nnc(-c3cccs3)o2)cc1Cl` gave D3 ag 6, D1 potentiator -1, D1 agonist 29 and D1 antag -5.
Screening CCOc1ccccc1NC(=O)CCSc1nc2n[nH]c(C)c2c(=N)n1-c1ccccc1Cl returned D3 ag 30*, D1 potentiator 1, D1 agonist 1, D1 antag 9 and D3 antag 26.
Cc1ccc(/C=N/NC(=O)c2nnn(-c3nonc3N)c2CSc2ccc(Cl)cc2)o1 was read as D3 ag -2, D1 potentiator -14, D1 agonist 3, D1 antag -21 and D3 antag -5.
COCCNc1nc2c(c(=O)n(C)c(=O)n2C)n1Cc1cccc(C)c1 was read as D3 ag 6, D1 potentiator -9, D1 agonist 0, D1 antag -50* and D3 antag 47.
`O=C(NCCc1ccccc1)C(=O)Nc1nccs1` gave D3 ag 3, D1 potentiator -6, D1 agonist 33*, D1 antag -2 and D3 antag 0.
CCNc1nc(NCC)n2c(SCC(=O)Nc3ccc(Br)cc3F)nnc2n1 was read as D3 ag -1, D1 potentiator -1, D1 agonist 2, D1 antag 10 and D3 antag 9.
